# Results reported in the supplement of paper PMC12340860.
# ± gives the standard deviation of the averaged measurements.
# Tested on: Caenorhabditis elegans infected with Nematocida parisii
# Assay: progeny production of N. parisii-infected C. elegans relative to uninfected control; higher = stronger inhibition of microsporidia infection (rescue of reproduction)
# Conditions: 60 µM; incubation time 5 days; spore dose (spores/uL): 18000
# Protocol: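 C. elegans N2 L1 larvae (100 per well, 96-well plate, K-medium with 5x E. coli OP50, 1% DMSO) were infected with Nematocida parisii spores (18,000 spores/uL) that had been pre-incubated for 1 h with each BU-CMD library compound at 60 uM. Plates were incubated 5 days at 21 C with shaking. Progeny were stained with rose bengal, scanned on a flatbed scanner and counted with WorMachine. Progeny number is expressed as % of uninfected DMSO controls on the same plate; three biological replicates per compound; hits were compounds with at least 60% progeny production.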
row,Compound,progeny production [%]
1,COC(=O)[C@@H]1[C@@H](c2ccccc2)[C@]2(c3ccc(OC)cc3)Oc3cc(OC)cc(OC)c3[C@@]23N=C(C)N[C@@]13O,14.3 ± 4
2,COC(=O)[C@@H]1[C@@H](c2ccccc2)[C@]2(c3ccc(OC)cc3)Oc3cc(OC)cc(OC)c3[C@@]23N=C(C2CC2)N[C@@]13O,8.05 ± 3.6
3,CONC(=O)[C@H]1[C@@H](O)[C@@]2(O)c3c(OC)cc(OC)cc3O[C@@]2(c2ccc(OC)cc2)[C@@H]1c1ccccc1,13.2 ± 4.2
